The values below come from the supplement of paper PMC10981050.

Holding throughout (assay): cell viability relative to vehicle control; higher = less cytotoxic
Conditions in all cases: 10 µM

The test system of assay [1] is K562. The procedure, abridged:
(§1)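 After removal of identity-inconsistent compounds, the Selleck bioactive, kinase and epigenetic probe libraries were screened on CRISPR-edited mutant clones and isogenic wild-type clones of four leukaemia lines. Plates were 384-well, each well holding 2000 cells in 50 µL medium and receiving a single 10 µM acoustically dispensed dose. CellTiter-Glo luminescence was read 48 h later, after the supernatant was taken off. Genedata Screener was used to express viability as percent of the on-plate vehicle control.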

In assay [2] the test system is MARIMO. The procedure, abridged:
as §1

The subject of assay [3] is MOLM14. The procedure, abridged: as §1
The subject of assay [4] is OCI-AML2. In outline:
as §1

Molecules are shown by their SMILES. Several values for one entry are separate records, joined by “and”; a condition that tells them apart may be missing. Equal entries are not always repeated.

Consider `Cc1ccc([C@@H]2O[C@H](CO)[C@@H](O)[C@H](O)[C@H]2O)cc1Cc1ccc(-c2ccc(F)cc2)s1` [Canagliflozin], for which the cell viability (usually a read-out of living cells in per cent, often relative to untreated cells) in assay [1] (SRSF2 genotype: SRSF2 P95H/wt) was 93.4% and 99.1%; in assay [1] (SRSF2 genotype: SRSF2 wt/wt), 99.7%; in assay [2] (SRSF2 genotype: SRSF2 P95H/wt), 99%; in assay [2] (SRSF2 genotype: SRSF2 wt/wt), 90.3%; in assay [3] (SRSF2 genotype: SRSF2 P95H/wt), 102%; in assay [3] (SRSF2 genotype: SRSF2 wt/wt), 102%. For the same compound, the cell viability worked out at 102% in assay [4] (SRSF2 genotype: P95H/wt) and 97.1% in assay [4] (SRSF2 genotype: wt/wt).
For the compound `O=C1CCC[C@@H]2[C@H]3CCC[N+]4([O-])CCC[C@@H](CN12)[C@@H]34` (some centres not stated) [Oxymatrine (Matrine N-oxide)], the cell viability in assay [1] (SRSF2 genotype: SRSF2 P95H/wt) is 105% and 96.8%; in assay [1] (SRSF2 genotype: SRSF2 wt/wt), 99%; in assay [2] (SRSF2 genotype: SRSF2 P95H/wt), 101%; in assay [2] (SRSF2 genotype: SRSF2 wt/wt) it was 98.9%; in assay [3] (SRSF2 genotype: SRSF2 P95H/wt), 100%; in assay [3] (SRSF2 genotype: SRSF2 wt/wt), 98.2%. Also, the cell viability was found to be 97.7% in assay [4] (SRSF2 genotype: P95H/wt) and 96.5% in assay [4] (SRSF2 genotype: wt/wt).
In the case of `O=c1c(O)c(-c2ccc(O)c(O)c2)oc2cc(O)cc(O)c12` [Quercetin dihydrate (Sophoretin)], the cell viability in assay [1] (SRSF2 genotype: SRSF2 P95H/wt) is 107% and 99.5%; in assay [1] (SRSF2 genotype: SRSF2 wt/wt) it was 92.6%; in assay [2] (SRSF2 genotype: SRSF2 P95H/wt) it was 98.4%; in assay [2] (SRSF2 genotype: SRSF2 wt/wt), 98%; in assay [3] (SRSF2 genotype: SRSF2 P95H/wt) it was 100%; in assay [3] (SRSF2 genotype: SRSF2 wt/wt), 99.6%. Also, the cell viability was 97.4% in assay [4] (SRSF2 genotype: P95H/wt) and 96.5% in assay [4] (SRSF2 genotype: wt/wt).
Consider `COc1cc(NS(=O)(=O)c2ccc(N)cc2)nc(OC)n1` [Sulphadimethoxine], for which the cell viability in assay [1] (SRSF2 genotype: SRSF2 P95H/wt) is 95.8% and 87.4%; in assay [1] (SRSF2 genotype: SRSF2 wt/wt), 95.9%; in assay [2] (SRSF2 genotype: SRSF2 P95H/wt), 91.3%; in assay [2] (SRSF2 genotype: SRSF2 wt/wt) it was 98%; in assay [3] (SRSF2 genotype: SRSF2 P95H/wt) it was 96.7%; in assay [3] (SRSF2 genotype: SRSF2 wt/wt), 91.5%. The cell viability in assay [4] (SRSF2 genotype: P95H/wt) came to 90.4%; in assay [4] (SRSF2 genotype: wt/wt), 91.4%.
For `Cn1c(=O)c2c(ncn2CC(O)CO)n(C)c1=O` (configuration not stated) [Dyphylline (Dilor)], the cell viability in assay [1] (SRSF2 genotype: SRSF2 P95H/wt) is 101% and 102%; in assay [1] (SRSF2 genotype: SRSF2 wt/wt), 100%; in assay [2] (SRSF2 genotype: SRSF2 P95H/wt), 94.9%; in assay [2] (SRSF2 genotype: SRSF2 wt/wt) it was 105%; in assay [3] (SRSF2 genotype: SRSF2 P95H/wt) it was 97.8%; in assay [3] (SRSF2 genotype: SRSF2 wt/wt), 101%. The cell viability in assay [4] (SRSF2 genotype: P95H/wt) amounted to 95%; in assay [4] (SRSF2 genotype: wt/wt), 102%.
With `Cc1c(C(=O)Nc2ccc(N3C[C@@H](C)O[C@@H](C)C3)nc2)cccc1-c1ccc(OC(F)(F)F)cc1` [LDE225 (NVP-LDE225, Erismodegib)], the cell viability in assay [1] (SRSF2 genotype: SRSF2 P95H/wt) is 82.9% and 91.2%; in assay [1] (SRSF2 genotype: SRSF2 wt/wt) it was 91.9%; in assay [2] (SRSF2 genotype: SRSF2 P95H/wt) it was 86.2%; in assay [2] (SRSF2 genotype: SRSF2 wt/wt), 102%; in assay [3] (SRSF2 genotype: SRSF2 P95H/wt) it was 87.7%; in assay [3] (SRSF2 genotype: SRSF2 wt/wt), 95.9%. Further, the cell viability in assay [4] (SRSF2 genotype: P95H/wt) is 77.6%; in assay [4] (SRSF2 genotype: wt/wt) it was 85%.
As for `Cc1nn(C)c(COc2ccc(N3CCN(S(=O)(=O)N(C)C)CC3)cc2)c1-c1cccc2c(CCCOc3cccc4ccccc34)c(C(=O)O)n(CCN3CCOCC3)c12`, the cell viability was 93.7% and 106% in assay [1] (SRSF2 genotype: SRSF2 P95H/wt); 99.8% in assay [1] (SRSF2 genotype: SRSF2 wt/wt); 101% in assay [2] (SRSF2 genotype: SRSF2 P95H/wt); 107% in assay [2] (SRSF2 genotype: SRSF2 wt/wt); 98.3% in assay [3] (SRSF2 genotype: SRSF2 P95H/wt); 101% in assay [3] (SRSF2 genotype: SRSF2 wt/wt). Besides, the cell viability in assay [4] (SRSF2 genotype: P95H/wt) and in assay [4] (SRSF2 genotype: wt/wt) was 103% each time.
Turning to `Cc1ccn[nH]1` [3-Methylpyrazole], the cell viability in assay [1] (SRSF2 genotype: SRSF2 P95H/wt) was 112% and 104%; in assay [1] (SRSF2 genotype: SRSF2 wt/wt) it was 103%; in assay [2] (SRSF2 genotype: SRSF2 P95H/wt), 107%; in assay [2] (SRSF2 genotype: SRSF2 wt/wt), 110%; in assay [3] (SRSF2 genotype: SRSF2 P95H/wt), 99.3%; in assay [3] (SRSF2 genotype: SRSF2 wt/wt) it was 105%. The cell viability came out at 95.4% in assay [4] (SRSF2 genotype: P95H/wt) and 106% in assay [4] (SRSF2 genotype: wt/wt).
As to `CC(=CCNc1ncnc2nc[nH]c12)CO` [Trans-Zeatin], the cell viability in assay [1] (SRSF2 genotype: SRSF2 P95H/wt) is 100% and 95.4%; in assay [1] (SRSF2 genotype: SRSF2 wt/wt), 104%; in assay [2] (SRSF2 genotype: SRSF2 P95H/wt) it was 99%; in assay [2] (SRSF2 genotype: SRSF2 wt/wt), 108%; in assay [3] (SRSF2 genotype: SRSF2 P95H/wt) it was 98.3%; in assay [3] (SRSF2 genotype: SRSF2 wt/wt), 103%. The cell viability was determined as 104% in assay [4] (SRSF2 genotype: P95H/wt) and 97.4% in assay [4] (SRSF2 genotype: wt/wt).
